From the supplement of paper PMC13380429
A number with no mark means an inactive call.

System: Vero E6 infected with SARS-CoV-2
Assay: inhibition of SARS-CoV-2 cytopathic effect; higher = more antiviral protection, active = above 15
Conditions: 48 h

Row | SMILES | inhibition of SARS-CoV-2 cytopathic effect (1 nM) | inhibition of SARS-CoV-2 cytopathic effect (8.33 nM) | inhibition of SARS-CoV-2 cytopathic effect (100 nM) | inhibition of SARS-CoV-2 cytopathic effect (833.33 nM) | inhibition of SARS-CoV-2 cytopathic effect (10000 nM)
1 | CC1(C)[C@@H]2C[C@@H](O)[C@@](C)(O)[C@H]1C2 [2,3-cis/exo-pinanediol] | -0.96% | 1.89% | 2.23% | -0.64% | 2.13%
2 | C[C@H]1COc2c(C3(N)CC3)c(F)cc3c(=O)c(C(=O)O)cn1c23 [pazufloxacin] | -5.2% | -1.82% | 2.15% | 0.57% | -3.15%
3 | CCCCN(CC)c1nc(C)nc2c1c(C)c(C)n2-c1c(C)cc(C)cc1C [antalarmin] | -0.13% | -2.86% | 1.21% | -0.62% | 2%
4 | COc1ccc(C2CC(c3ccccc3)=NN2c2ccc(S(N)(=O)=O)cc2)cc1 (stereo not given) | 0.58% | 2.1% | 1.18% | -2.57% | 0.95%
5 | N#CCC1(n2cc(-c3ncnc4[nH]ccc34)cn2)CN(C2CCN(C(=O)c3ccnc(C(F)(F)F)c3F)CC2)C1 [itacitinib] | 1.05% | 1.83% | 0.96% | -0.18% | -3.04%
6 | O=C(O)Cn1c(C(=O)Nc2nc(-c3ccccc3Cl)cs2)cc2ccccc21 | 0.3% | -0.21% | 0.61% | -0.36% | -0.66%
7 | Nc1nc2c(ncn2[C@@H]2O[C@H](CO)[C@@H](O)[C@H]2O)c(=O)[nH]1 [guanosine] | -3.19% | -0.4% | -0.7% | -1.53% | 0.09%
8 | CCc1ccc(OCc2ccccc2C(=O)Nc2ccc3nc(C)cc(N)c3c2)cc1 | 0.87% | 3.61% | 2.46% | 1.94% | -28.4%
9 | C[C@H](CCC(=O)O)[C@H]1CC[C@H]2[C@@H]3CC[C@@H]4C[C@H](O)CC[C@]4(C)[C@H]3C[C@H](O)[C@]12C [deoxycholic-acid] | -0.18% | 0.25% | -1.84% | -1.15% | -0.42%
10 | O=C(O)[C@H](Cc1ccc(Nc2nccc3ccncc23)cc1)NC1=C(Br)C(=O)C12CCCCC2 | 0.12% | 0.67% | -0.71% | -0.14% | 2.62%
11 | COC(=O)C(c1ccccc1)C1CCCCN1 (stereo not given) | -1.97% | -1.71% | -1.37% | -1.52% | -0.37%
12 | CN(C)C(=O)c1cc2cnc(Nc3ccc(N4CCNCC4)cn3)nc2n1C1CCCC1 [ribociclib] | -0.57% | -0.13% | -0.03% | -3.73% | -7.22%
13 | NS(=O)(=O)C#Cc1ccccc1 [pifithrin-mu] | 2.15% | 5.91% | 2.87% | 4.85% | 22.5% (active)
14 | Clc1cccc(C(c2ccc3[nH]cnc3c2)n2ccnc2)c1 (stereo not given) [liarozole] | 0.27% | 3.78% | 1.18% | 1.7% | 1.64%
15 | CN(C)C(=S)SC(=S)N(C)C [tetramethylthiuram-monosulfide] | -5.07% | -6.29% | -7.33% | 11.9% | 10%
16 | COc1cc(/C=C/C(N)=O)cc(OC)c1OC [cintriamide] | -2.6% | 1.17% | -4.56% | 2.97% | 2.84%
17 | CCCCCOC(=O)Nc1nc(=O)n([C@@H]2O[C@H](C)[C@@H](O)[C@H]2O)cc1F [capecitabine] | -2.56% | 0.42% | -1.36% | -0.59% | -1.14%
18 | C[C@]12COC(=O)C[C@@H]1CC[C@@H]1[C@@H]2CC[C@@]2(C)[C@H]1CC[C@]2(C)O [Oxandrolone] | 1.55% | 0.57% | -0.27% | -0.56% | 0.44%
19 | CC(=O)O[C@H]1C[C@@]2(C)[C@@H](C[C@@H](O)[C@H]3[C@@]4(C)CC[C@@H](O)[C@@H](C)[C@@H]4CC[C@@]32C)/C1=C(\CCC=C(C)C)C(=O)O [fusidic-acid] | -0.53% | 0.07% | -1.13% | -8.51% | -1.02%
20 | CN(C)CC[C@@](O)(c1ccccc1)c1ccccc1Cl [clofedanol] | 1.53% | 1.3% | 1.86% | 1.12% | 2.42%
21 | COc1cc(N2CCC(N3CCN(C)CC3)CC2)ccc1Nc1ncc(Cl)c(Nc2ccccc2S(=O)(=O)C(C)C)n1 | -0.23% | -4.02% | -0.56% | -0.6% | -15.5%
22 | O=C(Nc1ccc(Br)cc1)c1cc(Br)cc(Br)c1O [tribomsalan] | -1.03% | -3.93% | -1.03% | -0.02% | 6.65%
23 | Cc1cc2c(cc1C(F)(F)F)N(C(=O)Nc1ccc(Oc3cccnc3C)nc1)CC2 | 0.45% | 0.15% | -0.25% | 0.74% | -2.31%
24 | O=P1(NCCCl)OCCCN1CCCl (stereo not given) [ifosfamide] | 0.24% | -2.31% | 0.48% | 0.22% | -0.05%
25 | COc1cccc(OCCCN)c1-c1cc(Nc2cnc(C#N)cn2)n[nH]1 | -0.1% | 0.79% | -1.17% | -4.06% | -3.92%
26 | CCOC(=O)Nc1cc(-c2ccc(C)c(NS(C)(=O)=O)c2)nn2c(C)nnc12 [bromosporine] | -4.03% | -0.62% | -0.65% | -0.48% | -19.3%
27 | CO[C@@]1(NC(=O)C(C(=O)O)c2ccc(O)cc2)C(=O)N2C(C(=O)O)=C(CSc3nnnn3C)CO[C@@H]21 (stereo not given in full) [moxalactam] | 1.45% | -1.13% | -0.85% | -1.15% | 1.01%
